Data from ChEMBL document CHEMBL3988442, “University of Dundee, Small-Polar-MMV Screening Library” (2021).
About 13,000 (27%) of roughly 48,000 compounds showed an effect of 50% or more. The list shows a part of the results.

What follows are molecules tested on Wolbachia pipientis (assay: Anti-Wolbachia Cell-Based Screen). Details: 5 µM.
Assay type: functional
Design: scale not given: in the data most compounds retested in dose-response had high values

SMILES | Percent Effect [%]
COc1ccc(OC)c(CNC(=O)N2CCC(n3cncn3)CC2)c1 | 67.1
CNc1cc(C)nc(-c2cc(NC)nc3[nH]ccc23)n1 | 82.65
Cc1noc(C)c1CN1CCOC2(CCCN(c3ncccn3)C2)C1.O=C(O)C(F)(F)F (stereo unspecified) | 2.072
Cc1nc(C)n(CC2CCCN2Cc2nc3ccccc3n2C)n1 (stereo unspecified) | 1.241
CC1CCN(S(=O)(=O)NCc2ccccc2Cn2cncn2)CC1 | 5.954
CC(=O)N[C@@H](CC(C)C)C(=O)N1CCC(n2cc(C(C)(C)N)nn2)CC1 | 10.18
CO[C@@H]1CN(c2ccccc2)S(=O)(=O)[C@@]12CCN(C(C)=O)C2 | 94.97
Cc1cc(NC(=O)C(C)Nc2cccc(COCc3ccco3)c2)no1 (stereo unspecified) | 96.95
CCC(C#N)NC(=O)c1ccc(Oc2cccnc2)cc1 (stereo unspecified) | -3.415
COc1ccc2c(c1)C(C(=O)N(C)CCCc1nccn1C)CC(=O)N2 (stereo unspecified) | 9.372
CC(=O)N1[C@H](Cn2cncn2)C[C@@H]2CN(c3ccc(C)nn3)CC[C@@H]21 | 0.7192
CN(CCCN1CCCC1)[C@@H]1c2ccccc2C2(CCNCC2)[C@H]1O | 1.656
CN1C[C@@H](n2cnc(-c3ccccc3)c2-c2c[nH]cn2)C[C@H]1C(=O)O | -2.319
Cc1ccsc1C(=O)Nc1cnn(CC(=O)NC2CCCC2)c1 | 2.464
CCSCCNC(=O)C(c1cccc(F)c1)N(C)C (stereo unspecified) | -18.47
NC1C=C(C(F)(F)F)NC=C1c1ccccc1 (stereo unspecified) | 86.08
CCc1nc2n(n1)CCCC2NC(=O)Nc1ccc(F)cc1C#N (stereo unspecified) | -29.22
Cc1ccsc1CN1CCC(c2cc(C(C)C)n[nH]2)CC1 | 15.3
Clc1ccccc1C1CN(CCc2ccncc2)CCO1 (stereo unspecified) | 118
Cc1cccc(N2CCN(CCC(=O)NCc3cccnc3)CC2)c1 | 6.039
COc1cccc(-c2nc(CNC(C)Cn3cccn3)cs2)c1 (stereo unspecified) | 12.67
Cc1c(C(=O)N2CCCC(n3nnc4cc(F)ccc43)C2)cnn1C (stereo unspecified) | 103.4

SMILES | Percent Effect [%]
CN(C)Cc1cc(C2CCCCN2S(=O)(=O)Cc2ccccc2)nn1C.Cl (stereo unspecified) | 133.2
CCn1ccnc1CN1CCN(c2ncnc3ccsc23)CC1 | 18.95
Cc1cc(CS(=O)(=O)C(C)c2ccc(F)cc2)on1 (stereo unspecified) | -4.028
N#Cc1nccnc1N1CCC(c2nc(C(F)(F)F)c[nH]2)CC1 | -6.885
CC(C)c1noc(C(C)N2CCN(CCCN3CCCC3=O)CC2)n1 (stereo unspecified) | 113.6
Cc1nc(Nc2nccs2)cc(C2CCCN2C2CCOCC2)n1 (stereo unspecified) | -3.7
Cc1ccc(N2C[C@@H]3CN(C(=O)NC4CCCC4)C[C@]3(C(=O)O)C2)nn1 | -11.61
CCC(C)NC(=O)CN1CCOCC1 (stereo unspecified) | 4.194
COc1ccc(CNC(=O)c2nn(C)c3c2CS(=O)(=O)CC3)cc1OC | -2.523
CCN(C)S(=O)(=O)N(CC)Cc1cccc(-c2ccncc2)c1 | 31.71
Cc1cc(C(=O)NCC(C)C)c2c(C3CCCN3)noc2n1 (stereo unspecified) | 114.1
CC(NCCn1cccn1)c1ccccc1Cl (stereo unspecified) | 12.43
O=C1NCCN(CC2CC2)C12CCN(Cc1ccc3c(c1)OCO3)CC2 | -10.73
COCCN1CCCc2sc(C(=O)N3CCCN(C)CC3)nc21.O=C(O)C(F)(F)F | -1.049
Cc1[nH]ncc1CCCNC(=O)N1CCC(C(N)=O)CC1 | -4.643
CC(C)NC(=O)N1CCCn2cnc(CO)c2C1.O=C(O)C(F)(F)F | 89.15
Cc1cccc(=O)n1CCCNc1nc(N(C)C)nc2c1CCNC2 | 32.54
O=C(O)C(F)(F)F.O=C(O)C(F)(F)F.c1cncc(-c2ncnc3c2CCN(Cc2cccs2)CC3)c1 | 89.28
O=c1c2cccnc2cnn1CC(O)c1ccc(Br)cc1 (stereo unspecified) | -15.17
CN1C[C@@H](NC(=O)c2ccccc2)C[C@H]1c1nc(-c2cnccn2)no1 | -2.532
Cc1nc(C2CCCN(C(=O)c3sccc3C3CC3)C2)no1 (stereo unspecified) | -10.65
CC(C)Cc1cc(C(=O)N2CCCC(n3cncn3)C2)[nH]n1 (stereo unspecified) | 6

SMILES | Percent Effect [%]
COc1ccc(NC(=O)CN2CCCCC2C2OCCO2)cc1 (stereo unspecified) | 17.05
O=C(O)c1c[nH]c2cc(NS(=O)(=O)c3cccc(Cl)c3F)ccc12 | -1.912
Cn1cc(C[C@H]2[C@@H](O)CCN2C(=O)c2ccc[nH]2)cn1 | -3.734
COc1ncccc1CNC(=O)NC1CCCOc2ccccc21 (stereo unspecified) | 119.2
CCc1nc(N)nc(NCCC(=O)N2CCCC2)c1C | 9.291
Cc1ccc(-c2nc(CN3CCOC(c4ccccc4)C3)cs2)o1 (stereo unspecified) | 7.737
Cn1cc(C#N)cc1C(=O)NC1(C#N)CCSCC1 | -2.619
Cc1ccc(C2CCCCCN2CCNS(C)(=O)=O)o1 (stereo unspecified) | -18.53
c1cnn(Cc2nnc(C3CCN(C4CCOCC4)CC3)n2C2CC2)c1 | -3.51
CCNC(=O)NC1CN(Cc2ccncc2Cl)C[C@@H]1OC (stereo partly specified) | -18.14
CCOCCN1CCN(CC(=O)N2CCC2)CC1CC (stereo unspecified) | 109.6
O=C(O)CC[C@@H]1CN(c2ncccc2F)CC[C@@H]1N1CCOCC1 | 1.489
Cc1cnccc1CN1Cc2ccccc2O[C@]2(CC[C@H](CO)CC2)C1 | 131.4
CCn1ccnc1CN1CCCN(C(=O)c2sccc2C#N)CC1 | 2.639
Cc1cccc(S(=O)(=O)NCC(C)(C)CC(C)O)c1C#N (stereo unspecified) | -19.79
CN1CCc2nc(C3CCCN(C(=O)CC4CCCCC4)C3)ncc2C1 (stereo unspecified) | 117.4
COC(=O)c1ccc(N2CCN(C(=O)c3cc(C)on3)C(C)C2)cc1 (stereo unspecified) | -4.868
CC(O)CN1CCC(CNCc2cn(-c3ccccc3)nn2)CC1 (stereo unspecified) | 3.471
CCN(CC)S(=O)(=O)NC(C)C(=O)N(C)C (stereo unspecified) | -9.888
c1ccc(CCCN2CC(n3cccn3)C2)cc1 | 3.552
O=C(CN1CCCCC1Cn1cccn1)NC1CCN(C2CC2)CC1 (stereo unspecified) | -1.641
CCCc1cc(CNC(=O)C2CCOc3ccccc3C2)on1 (stereo unspecified) | 6.963
